The values that follow come from PubChem BioAssay (EPA / NIEHS).

The structures appear in SMILES notation. Activity calls are given as the source filed them. How the source made its calls: active means hit-call score of the fitted dose curve at least 0.9, where 1 is the maximum; inactive means score below 0.9.

A short description of one assay: ATG_E_Box_CIS: Attagene CIS-FACTORIAL HepG2 Assay for human Enhancer Box (E-box) (AID 2282936). The settings on record: HepG2 E-box cis-reporter transcription, actives raise or lower the signal. The gist of the method: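 HepG2 cells transiently transfected with multiplexed cis-element reporter units sensing endogenous transcription factor activity; 24 h compound exposure. Reporter mRNA measured by RT-PCR, 6-FAM primer extension, HpaI digestion and capillary electrophoresis; bidirectional fit versus DMSO.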
With `CC(C)=CCC[C@H](C)CCO`, the outcome was inactive.
As for `CCCCC/C=C\C/C=C\CCCCCCCC(=O)OC`, the outcome was inactive.
With `S=C(NC1CCCCC1)NC1CCCCC1`, the result was inactive.
As for `Cc1cccc(OCCOc2cccc(C)c2)c1`, the result was inactive.
For `O=S(=O)(Oc1ccc(Cl)cc1Cl)c1ccccc1`, the outcome was inactive.
Same read-out and setting: the entry for `CC(C)CCCC(C)CC=O` (stereo not given) is “inactive”; for `CC(C)(C)C(=O)CCc1ccc(Cl)cc1` it is “inactive”.
The same measure, in the same setting: the value for `O=CN1CCCCC1` was “inactive”; that for `O=Cc1ccc(CO)o1` was “inactive”; that for `CO[Si](CCC1CCC2OC2C1)(OC)OC` (stereo not given) was “inactive”.
As for `N#[N+]c1ccc2c(S(=O)(=O)[O-])cccc2c1O`, the outcome was inactive.
Turning to `Cc1cc(=O)n(-c2ccccc2)n1C`, the outcome was inactive.
Regarding `N[C@H]1C(O)O[C@H](CO)[C@H](O)[C@@H]1O` (stereo not given in full), the result was inactive.
In the case of `O=C(c1ccccc1)c1ccc(O)c(O)c1O`, the outcome was inactive.
Take `Cc1cccc(C(=O)O)c1`: the outcome was inactive.
Regarding `COC(=O)c1c(C)cc(O)c(C)c1O`, the result was inactive.
`Cc1cc(C)c(C)c(O)c1`: the outcome was inactive.
`O=S1(=O)OC(c2ccc(O)cc2)(c2ccc(O)cc2)c2ccccc21`: the outcome was inactive.
Regarding `CCN(Cc1cccc(S(=O)(=O)O)c1)c1ccc(C(=C2C=CC(=[N+](CC)Cc3cccc(S(=O)(=O)[O-])c3)C=C2)c2ccccc2)cc1`, the outcome was inactive.
Regarding `O=C(Nc1ccccc1)c1ccccc1O`, the outcome was inactive.
With `CC(=O)NS(=O)(=O)c1ccc(N)cc1`, the outcome was inactive.
For the molecule `CCO[Si](CCCN=C=O)(OCC)OCC`, the outcome was inactive.
On to `C=C(C)CCO`, for which the outcome was inactive.
On to `CCCCCCCCCCc1ccccc1`, for which the result was inactive.
The same measure, in the same setting: the value for `CCCCCCC(O)CO` (stereo not given) was “inactive”.
In the case of `CCOC(=O)[C@H](C)O`, the result was inactive.
On the same count and under the same terms, the value for `CC(=O)OCCC1CCCCC1` was “inactive”; that for `O=C1CCCC(=O)O1` was “inactive”.
For the molecule `CCCCC(CC)CCC(CC(C)C)OS(=O)(=O)O` (stereo not given), the outcome was inactive.
Take `CC(CC=O)c1ccccc1` (stereo not given): the result was inactive.
The same measure, in the same setting: the value for `CC1=CC[C@H]2C[C@@H]1C2(C)C` was “inactive”.
The AC50 is the concentration giving half of the maximal activity seen. Consider `O=C1c2cccc(O)c2C(=O)c2c(O)cc(CO)cc21`, for which the AC50 was 2410 nM (active).
Turning to `C(=CC=Nc1ccccc1)C=CNc1ccccc1`, the result was inactive.
Consider `C#CC1(O)CC[C@H]2[C@@H]3CCC4=CCCC[C@@H]4[C@H]3CC[C@@]21C` (stereo not given in full), for which the outcome was inactive.
Turning to `COc1cc(NC(=O)CC(C)=O)c(OC)cc1Cl`, the result was inactive.
In the case of `CNC(=S)N(C)C`, the outcome was inactive.
`COc1ccc(-c2coc3cc(O)ccc3c2=O)cc1`: the outcome was inactive.
Still for that read-out and setting: the entry for `O=c1n(CCO)c(=O)n(CCO)c(=O)n1CCO` is “inactive”.
Same read-out and setting: the entry for `CC(=O)C=CC1C(C)=CCC(C)C1(C)C` (stereo not given) is “inactive”; for `C=C(C)[C@H]1CC=C(C)CC1` it is “inactive”.

The next assay in a line: ATG_M_61_CIS: Attagene CIS-FACTORIAL HepG2 Assay for M61 Transcription Factor (Internal Marker) (AID 2282937). The settings on record: HepG2 Attagene CIS-FACTORIAL M61 internal marker reporter; actives raise or lower the signal. An outline of the steps: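 Background-control endpoint: HepG2 cells with cis-regulated reporter constructs, 24 h exposure, reporter mRNA detected via fluorescent primer extension and capillary electrophoresis; values from bidirectional fitting with DMSO baseline.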
Regarding `CC(C)=CCC[C@H](C)CCO`, the molecule was called inactive.
Still for that read-out and setting: the entry for `CCCCC/C=C\C/C=C\CCCCCCCC(=O)OC` is “inactive”; for `S=C(NC1CCCCC1)NC1CCCCC1` it is “inactive”.
Turning to `Cc1cccc(OCCOc2cccc(C)c2)c1`, the call was inactive.
As to `O=S(=O)(Oc1ccc(Cl)cc1Cl)c1ccccc1`, the outcome was inactive.
In the case of `CC(C)CCCC(C)CC=O` (stereo not given), the molecule was classed as inactive.
Take `CC(C)(C)C(=O)CCc1ccc(Cl)cc1`: the molecule was classed as inactive.
For `O=CN1CCCCC1`, the molecule was called inactive.
Consider `O=Cc1ccc(CO)o1`, for which the outcome was inactive.
Regarding `CO[Si](CCC1CCC2OC2C1)(OC)OC` (stereo not given), the molecule was classed as inactive.
For the molecule `N#[N+]c1ccc2c(S(=O)(=O)[O-])cccc2c1O`, the result was inactive.
On to `Cc1cc(=O)n(-c2ccccc2)n1C`, for which the outcome was inactive.
Still for that read-out and setting: the value for `N[C@H]1C(O)O[C@H](CO)[C@H](O)[C@@H]1O` (stereo not given in full) was “inactive”; that for `O=C(c1ccccc1)c1ccc(O)c(O)c1O` was “inactive”.
Same read-out and setting: the value for `Cc1cccc(C(=O)O)c1` was “inactive”; that for `COC(=O)c1c(C)cc(O)c(C)c1O` was “inactive”.
For `Cc1cc(C)c(C)c(O)c1`, the call was inactive.
Regarding `O=S1(=O)OC(c2ccc(O)cc2)(c2ccc(O)cc2)c2ccccc21`, the call was inactive.
With `CCN(Cc1cccc(S(=O)(=O)O)c1)c1ccc(C(=C2C=CC(=[N+](CC)Cc3cccc(S(=O)(=O)[O-])c3)C=C2)c2ccccc2)cc1`, the result was inactive.
With `O=C(Nc1ccccc1)c1ccccc1O`, the molecule was classed as inactive.
For the molecule `CC(=O)NS(=O)(=O)c1ccc(N)cc1`, the molecule was classed as inactive.
As to `CCO[Si](CCCN=C=O)(OCC)OCC`, the molecule was called inactive.
The same measure, in the same setting: the entry for `C=C(C)CCO` is “inactive”; for `CCCCCCCCCCc1ccccc1` it is “inactive”.
For the molecule `CCCCCCC(O)CO` (stereo not given), the result was inactive.
On to `CCOC(=O)[C@H](C)O`, for which the molecule was called inactive.
`CC(=O)OCCC1CCCCC1`: the outcome was inactive.
For the molecule `O=C1CCCC(=O)O1`, the molecule was classed as inactive.
As for `CCCCC(CC)CCC(CC(C)C)OS(=O)(=O)O` (stereo not given), the result was inactive.
Take `CC(CC=O)c1ccccc1` (stereo not given): the call was inactive.
On to `CC1=CC[C@H]2C[C@@H]1C2(C)C`, for which the molecule was called inactive.
As for `O=C1c2cccc(O)c2C(=O)c2c(O)cc(CO)cc21`, the molecule was called inactive.
Consider `C(=CC=Nc1ccccc1)C=CNc1ccccc1`, for which the call was inactive.
With `C#CC1(O)CC[C@H]2[C@@H]3CCC4=CCCC[C@@H]4[C@H]3CC[C@@]21C` (stereo not given in full), the molecule was called inactive.
For the molecule `COc1cc(NC(=O)CC(C)=O)c(OC)cc1Cl`, the outcome was inactive.
In the case of `CNC(=S)N(C)C`, the molecule was classed as inactive.
With `COc1ccc(-c2coc3cc(O)ccc3c2=O)cc1`, the call was inactive.
As for `O=c1n(CCO)c(=O)n(CCO)c(=O)n1CCO`, the molecule was called inactive.
`CC(=O)C=CC1C(C)=CCC(C)C1(C)C` (stereo not given): the outcome was inactive.
`C=C(C)[C@H]1CC=C(C)CC1`: the molecule was classed as inactive.
